Screening data deposited in PubChem BioAssay by National Center for Advancing Translational Sciences (NCATS).
ALDH1A1 block: blocks purified human ALDH1A1 activity | Potency, µM (top dose mostly 75.3 µM), for inactives: at the top dose activity, negative = inhibition, most hits filed as inhibitors | hit rate 7.3% among 220,000 | AID 1030 | Purified ALDH1A1, NADH fluorescence, propionaldehyde substrate | P00352; active = well fitted inhibition curve with a large enough effect, not every such curve was filed as active; inconclusive = small, poorly fitted or top-dose-only effect, or another doubt; inactive = no such curve, though single readings can be large or run the other way;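 note: plate controls were no enzyme wells and a reference inhibitor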
PLK1 PBD block: blocks phosphopeptide binding to human PLK1 polo-box domain; AID 720504; Potency, µM, inactives show max response, negative = inhibition, hits mostly inhibitors; P53350; hit rate 2.8% among 360,000; Plk1 PBD binding of FITC phosphopeptide, fluorescence polarization; note: series mostly up to about 57 µM; nearly all actives have a fitted effect of over 65% in size
Target sequence (P53350 whole entry, looked up, the tested form may be a part): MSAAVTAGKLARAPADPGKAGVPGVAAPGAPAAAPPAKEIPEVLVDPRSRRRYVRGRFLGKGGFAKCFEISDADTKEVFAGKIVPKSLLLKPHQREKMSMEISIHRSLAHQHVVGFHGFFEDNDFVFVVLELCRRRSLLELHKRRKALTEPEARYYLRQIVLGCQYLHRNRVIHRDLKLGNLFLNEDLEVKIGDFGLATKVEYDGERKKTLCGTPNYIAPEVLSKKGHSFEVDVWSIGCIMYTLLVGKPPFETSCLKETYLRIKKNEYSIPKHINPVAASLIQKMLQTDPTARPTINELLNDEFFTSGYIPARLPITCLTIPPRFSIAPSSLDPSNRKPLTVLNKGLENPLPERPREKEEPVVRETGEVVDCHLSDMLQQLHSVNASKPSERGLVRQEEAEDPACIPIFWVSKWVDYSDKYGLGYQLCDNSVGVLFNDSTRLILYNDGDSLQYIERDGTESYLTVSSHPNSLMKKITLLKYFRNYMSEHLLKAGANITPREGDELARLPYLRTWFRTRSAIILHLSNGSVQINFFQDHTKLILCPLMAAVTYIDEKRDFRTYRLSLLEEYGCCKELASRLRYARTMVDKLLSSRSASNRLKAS
Gal4-VP16 FLuc: counter-screen for ROR gamma inhibitors: Gal4-VP16 reporter. Drosophila S2 Gal4-VP16 UAS-luciferase, luminescence, 20 h. Potency, µM (titrated, usually from 53.6 µM), for inactives: top-dose activity, negative = inhibition, usual class: inhibitors. hit rate 3.5% among 310,000;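 note: Gal4-VP16 expression switched on by copper sulfate through the metallothionein promoter; nearly all actives have a fitted effect of over 50% in size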
Sfp PPTase inh: blocks B. subtilis Sfp PPTase activity; hit rate 3.5% among 310,000; Biochemical Sfp PPTase activity, qHTS; Potency, µM, without a hit: largest response in the series, negative = inhibition, usual class: inhibitors; AID 1490; Q9F4F7;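 note: the enzyme is Sfp with the accession as filed and its product quenches rhodamine fluorescence; 0% = enzyme reaction without inhibitor and -100% = no enzyme wells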
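With Hepes-Na pH 7.6 buffer containing 10 mM MgCl2, Sfp (15 nM) modified BHQ-2-YbbR (12.5 uM) using rhodamine-CoA (5 uM). Two reads 30 minutes apart at 525/598 nm yielded each well's rate.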
RORg inh: blocks mouse ROR gamma transcriptional activity; AID 2551; Potency, µM (titrated, usually from 53.6 µM), inactives show at the highest dose activity change, negative = inhibition, actives largely listed as inhibitors; hit rate 5.4% among 310,000; Drosophila S2 Gal4-RORgamma UAS-luciferase reporter, 20 h; note: nearly all actives have a fitted effect of over 60% in size
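Luciferase reporter read in Schneider cells carrying Gal4-RORγ (mouse) and UAS-Photinus luciferase; cells given compound 1 h before 700 uM copper sulfate induction, then incubated 20 h at ambient temperature.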
Starred values were filed as active, the others as inactive; u = inconclusive; x = no result shown; [ ] = dose if it differs, or a comment. The list is not random: actives were taken first. Their share in the collection is about 12%. Unless noted, calls come from the whole dose curve; as a rule, active = well fitted curve in the direction sought with a large enough effect; inconclusive = small, poorly fitted or top-dose-only effect, or another doubt; inactive = no such curve, though single readings can be large; an effect the other way counts as inactive or inconclusive. Unless noted, % is set by controls: 0 for no effect and ±100 for the full control effect; potency is the fitted concentration of half-maximal effect.

SMILES	ALDH1A1 block	PLK1 PBD block	Gal4-VP16 FLuc	Sfp PPTase inh	RORg inh
CC1CCC(C(C)C)C(OC(=O)CSc2nc(N)cc(=O)[nH]2)C1 (stereo not drawn)	4.5µM*	-3%	-7%	10%	4%
O=C(CSc1ccc2c(c1)OCCO2)NCc1ccco1	14µM*	u	2%	35µM*	-1%
O=C(Nc1ccccc1C(=O)NC1CC1)c1ccc([N+](=O)[O-])o1	x	-22%	x	x	x
CC1(C)CC(=O)c2c(oc3cc4c(cc23)OCO4)C1	7.9µM*	x	-4%	17%	u
CC[C@H](C)[C@H](N)C(=O)N[C@@H](CC(N)=O)C(=O)N1CCC[C@H]1C(=O)N[C@H](C(=O)N[C@@H](Cc1ccc(O)cc1)C(=O)N[C@@H](CCCN=C(N)N)C(=O)N[C@@H](CC(C)C)C(=O)N[C@@H](CCCN=C(N)N)C(=O)N[C@@H](Cc1ccc(O)cc1)C(N)=O)[C@@H](C)CC	x	x	3%	1%	-18%
COC(=O)CCCSc1nccn1-c1ccccc1	-13%	-9%	-14%	5%	0%
CCCN(CCC)C(=O)CSc1nc2n[nH]c(C)c2c(=N)n1-c1ccc(OCC)cc1	3.2µM*	-2%	-8%	2%	-5%
C=C(C)COc1ccc(-c2nc(N)ncc2-c2ccc(OC)cc2)c(O)c1	u	x	u	2%	u
Cc1cc(C(=O)N/N=C/c2cc([N+](=O)[O-])ccc2O)c2ccccc2n1	0%	-9%	4.5µM*	-2%	2.8µM*
Cc1ccc(NC(=S)NNC(=O)c2nn(C)c(C)c2Cl)cc1	u	-2%	-3%	28%	-40%
Cc1nn(C)c(C(=O)NNC(=S)NCc2ccco2)c1Cl	1%	u	-9%	-30%	8%
COc1ccc(Cl)cc1NC(=S)N1CCC(c2ccc(C)cc2)C1 (stereo not drawn)	0%	u	-17%	-4%	13µM*
CC(C)c1nc(SCC(=O)N2CCCc3ccccc32)c2c(=O)n(C)c(=O)n(C)c2n1	-13%	2%	u	45µM*	-35%
O=C(NCCN1CCOCC1)c1cc(S(=O)(=O)Nc2ccccc2F)c(Cl)cc1Cl	x	34µM*	-6%	13%	-5%
CCOc1cc(/C=C2/C(=N)N3C(=NC2=O)SN=C3S(C)(=O)=O)ccc1OS(=O)(=O)c1ccccc1	x	15µM*	-1%	-5%	24%
Clc1ccc(Cn2nc(-c3ccccc3)nc2-c2ccccc2)cc1	-9%	24µM*	28%	-10%	1%
COC(=O)c1ccc(C(=O)OC)c(NC(=S)N2CCC(N3CCCCC3)CC2)c1	u	-12%	-1%	1%	-19%
Cc1ccc2c(c1)C(C)CC(C)(C)N2C(=O)CN1CCN(C)CC1 (stereo not drawn)	x	4%	4%	56µM*	0%
COc1ccc(/C=C2/SC(=S)NC2=O)cc1OCc1ccccc1	x	u	18µM*	-12%	u
O=C(/C=C/c1ccco1)N(Cc1cccc(Cl)c1)C1CCS(=O)(=O)C1 (stereo not drawn)	x	-29%	-2%	32µM*	31%
O=C(COC(=O)c1cccnc1Cl)NCCCc1ccccc1	x	0%	x	x	x
Cc1nc2c(nc1C)C(=O)c1ccccc1C2=O	x	-2%	x	x	x
COCOCCn1cc(CN2CCS(=O)(=O)N(Cc3ccc(-c4ccccc4)cc3)C(C(C)C)C2=O)nn1 (stereo not drawn)	x	-2%	x	x	x
COc1ccc(CC(=O)Oc2ccc(Cl)cc2Br)cc1S(=O)(=O)N1CCOCC1	x	-11%	x	x	x
CCCOc1ccc(/C=N/Nc2ccccc2[N+](=O)[O-])c(O)c1	8%	2%	u	8%	7.1µM*
SMILES	ALDH1A1 block	PLK1 PBD block	Gal4-VP16 FLuc	Sfp PPTase inh	RORg inh
Cc1nc2cnc(OCc3ccccc3)nc2n(Cc2ccc(F)cc2)c1=O	u	x	6%	-22%	27%
O=S(c1ccc2ccccc2c1)c1cnns1 (stereo not drawn)	u	-19%	u	7%	11µM*
CN(C)c1ccc(/C=C(/C(=O)c2ccc(Cl)cc2Cl)n2cncn2)cc1	1.1µM*	47%	u	-21%	83%
CCOC(=O)CCCNC(=O)CSc1nnc(-c2ccccc2)c(-c2ccccc2)n1	x	-7%	-10%	-3%	3%
CC(=O)c1cc(C(=O)Nc2ccccc2C(=O)O)oc1C	0.71µM*	-14%	-1%	7%	-2%
O=C(NC(=S)Nc1ccc(N2CCOCC2)cc1)c1cncc(Br)c1	u	-8%	8.9µM*	56µM*	5µM*
COC(=O)c1ccc(N2C(=O)CC(SCCN)C2=O)cc1 (stereo not drawn)	13µM*	-13%	0%	8%	-13%
CN(C)c1ncc2nc(CCc3ccccc3)c(=O)n(Cc3ccc(F)cc3)c2n1	u	x	2%	u	-12%
COc1ccc(C(OCCN2CCC[C@H](C(=O)O)C2)(c2ccc(OC)cc2)c2ccc(OC)cc2)cc1	x	x	-10%	-11%	26%
